Most compounds without a hit are left out; they make up all but 12% or so of the library.
Shiga inhibitor = inhibitors of Shiga toxin in Vero cells | 290,000 tested, 9.2% active | Vero cells, Shiga toxin protein synthesis inhibition reporter | inhibition, % at 38.7 µM; in the data active = inhibition mostly above about 28%, no sharp cut-off; inactive = mostly below about 43%; note: 0% is about no effect
NS1 function inh = blocks influenza NS1 protein function; 270,000 tested, 0.4% active; Potency, µM (doses to about 46.1 µM), for inactives: at the highest dose activity, positive = more growth; note: potency is the fitted concentration of half-maximal effect; actives are rising curves; nearly all actives have a fitted effect of over 50% in size
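Recovery from NS1-induced slow growth read by OD600 in budding yeast switched to galactose assay medium (pH 6.0, -URA) at 1:100 dilution. Compound 23 nl per well; the matching strain lacking NS1 serves as control.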
SARS PLpro yeast = blocks SARS-CoV papain-like protease in a yeast assay; S. cerevisiae expressing SARS-CoV PLpro, growth rescue; Potency, µM (top dose mostly 32.9 µM), for inactives: top-dose activity, positive = growth rescue, actives largely listed as activators; 330,000 tested, 0.19% active; AID 485353; note: potency is the fitted concentration of half-maximal effect; 0% is about no effect; nearly all actives have a fitted effect of over 55% in size
CHX counter = counter-screen for Shiga toxin inhibitors: cycloheximide protein synthesis inhibition; cell reporter, cycloheximide protein synthesis inhibition counterscreen; max response, %; 300,000 tested, 12% active; AID 2314; in the data active = max response mostly above about 13%, no sharp cut-off; inactive = mostly below about 14%; note: read at 38.3 µM for the half of the compounds with a filed dose; 0% is about no effect
The depositor's hits bear a star; ? = inconclusive; nt = no result shown; + = active, no number. Unless noted, calls come from the whole dose curve.

SMILES	Shiga inhibitor	NS1 function inh	SARS PLpro yeast	CHX counter
Nc1ccc(Br)cc1-c1nc2ccccc2[nH]c1=O	75*	nt	1%	20
O=C(CCN1CCN(c2ccccc2)CC1)Nc1ccc2c(c1)OCO2	1	1%	-7%	-1
O=C(Nc1cc(C2CC2)nn1-c1ccccc1)c1ccc(F)cc1	nt	nt	-1%	nt
Cc1ccc(C)c(OCc2cc(C(=O)N3CC[C@@H]4CCCC[C@H]4C3)no2)c1	105*	-1%	-2%	33*
CN(C)/N=C/C=C1\CCC/C(=C/c2cccs2)C1=O	82*	-5%	-3%	61*
Cc1ccc(C(C(=O)NC2CCCCC2)N(C(=O)CCCC(=O)Nc2ccccn2)c2ccc3c(c2)OCCO3)cc1 (centres undefined)	24	-9%	1%	11*
COc1cccc(OCc2ccc(Cl)cc2)c1C#N	81*	-8%	0%	44*
CCNc1nc(SCC(=O)OC)nc(N(C)C)n1	-17	nt	3%	5
CC(=O)Nc1ccc(NC(=O)C(C)Sc2n[nH]c(-c3ccc(C)cc3)n2)cc1 (centres undefined)	nt	nt	-2%	nt
C/C(=N\N=C\c1ccccc1F)c1nnn(-c2nonc2N)c1C	80*	-3%	7%	16*
CC(C)(CO)NCc1cccc(OCc2ccc(Cl)cc2)c1	+	-3%	-8%	14
COC(=O)c1ccc(NC(=O)CSc2nccn2CCc2ccccc2)cc1	88	-5%	5%	44*
CC(C)c1ccc(OCc2ccc(C(=O)NN3CCN(C)CC3)o2)cc1	170*	2%	1%	79*
CS(=O)(=O)c1ccc2nc(NC(=O)C3=NN(c4ccccc4)C(=O)CC3)sc2c1	-11	1%	1%	-4
Cn1c(C(=O)NCCc2c[nH]c3ccccc23)cc2sccc21	89*	-40%	-22%	82*
C/C(=C\C(=O)c1ccccc1)Nc1ccc(N2CCOCC2)cc1	51	1%	-1%	18
O=C(O)CCc1nc(-c2ccccc2)no1	-4	-15%	2%	-1
CCC(C)NC(=O)c1[nH]c(C)c(C(=O)OC)c1C (centres undefined)	11	-1%	-10%	-1
COc1ccc(CNC(=O)c2cc3c(=O)n4ccccc4nc3n(Cc3ccco3)c2=N)cc1	nt	0%	nt	nt
CCOC(=O)c1c(C)c[nH]c1C	-10	nt	-2%	4
CCC(NC(=O)c1oc2ccccc2c1COC)c1ccc(OC)cc1 (centres undefined)	15	-13%	0%	1
Cc1ccccc1C(=O)OCCN(C)Cc1ccccc1	23	4%	1%	11
c1ccc(-c2noc(-c3cccnc3)n2)cc1	99*	-3%	nt	33*
COc1ccccc1C(=O)Nc1cccc(C(=O)c2ccccc2)c1	20	-7%	-8%	13*
COc1ccccc1N=C1SCC(=O)N1Cc1ccco1	14	4%	2%	1
SMILES	Shiga inhibitor	NS1 function inh	SARS PLpro yeast	CHX counter
COC(=O)c1cc(NS(=O)(=O)c2ccc(C)c3ccccc23)ccc1N1CCOCC1	-9	0%	0%	11
O=C1c2sc3nc4c(c(=O)n3c2C(=O)N1c1ccccc1)CCC4	47*	-132%	-2%	6
CN(C)CCN(C(=O)c1ccc(S(=O)(=O)N(C)c2ccccc2)cc1)c1nc2cc3c(cc2s1)OCO3	28	14%	-1%	18*
Cc1nc(Cl)sc1C(=O)NC(C)c1ccc(Cl)cc1 (centres undefined)	10	2%	11%	-5
COc1ccc(C(=O)Nc2cccc(C(C)=O)c2)c(OC)c1OC	69*	2%	-11%	22*
Cc1ccnc(NC(=O)COc2ccc(Cl)cc2)n1	41	0%	0%	25*
CCOc1ccc(/C=C/C(=O)Oc2ccc(OC)cc2)cc1	-12	16%	4%	-4
O=C(COC(=O)c1c2c(nc3ccccc13)CCN(Cc1ccccc1)C2)Nc1c(F)cccc1F	17	24%	0%	0
Cc1c(NC(=O)N(C)c2ccccc2)c(=O)n(-c2ccccc2)n1C	-2	7%	nt	-2
CCOC(=O)Nc1ccc(Oc2ccccc2)cc1	121*	-30%	-12%	36*
O=C(NC(=S)Nc1ccc2c(c1)OCCO2)c1cccc2ccccc12	76*	?	?	37*
CN(c1ccc(OCC(=O)Nc2nc3ccccc3s2)cc1)S(=O)(=O)c1ccccc1	-8	5%	-3%	-3
CCS(=O)(=O)c1ccc2oc(Nc3ccc(OC)cc3)nc2c1	38	nt	-1%	22
Cc1cccc2nc(CSc3nc4ccccc4[nH]3)cn12	24	-7%	1%	13
Cc1ccc(OC(=O)c2ccc(C)c(C)c2)cn1	52*	-18%	-19%	34*
Cc1c(C(=O)O)oc2c(F)cccc12	-3	nt	4%	-1
CN(C)S(=O)(=O)c1ccc(C(=O)NCc2nnc(SCC(=O)NCc3ccco3)o2)cc1	-5	-10%	-3%	-1
CN(C)CCNC(=O)c1ccc(Cl)s1	32	8%	3%	-4
CN(Cc1ccc2c(c1)OCO2)C(=O)c1cc(-c2ccccc2)c(N2CCOCC2)s1	nt	nt	0%	nt
Cc1cc(NC(=O)CS(=O)(=O)Cc2ccccc2)no1	-2	-2%	0%	-3
ONC(=Nc1ccc(Cl)cc1)c1ccccc1	7	0%	-6%	18*
COC(=O)c1c(N)sc2c1CC(C)(C)OC2	15	nt	-1%	12
CCN(C(=O)CSc1nc2ccccc2c(=O)n1-c1ccccc1F)C1CCS(=O)(=O)C1 (centres undefined)	nt	nt	0%	nt
Cn1c(SCC(=O)NC2CCCC2)nnc1-c1ccncc1	-17	-2%	1%	-6
Nc1nc(CSc2nc3ccccc3[nH]2)cs1	47*	-147%	-12%	25*
SMILES	Shiga inhibitor	NS1 function inh	SARS PLpro yeast	CHX counter
CC1CCc2sc(C(=O)NNC(=S)NCC3CCCO3)cc2C1 (centres undefined)	9	0%	-6%	7
CCCCn1c(N)c(N(C(=O)CSc2nnnn2-c2ccccc2C)C2CCCC2)c(=O)[nH]c1=O	nt	nt	1%	nt
Cc1sc(NC(=O)COc2ccccc2)c(C#N)c1-c1ccccc1	-5	7%	-5%	23*
COc1ccc2c(c1OC)C(=O)N1c3ccccc3COC21 (centres undefined)	80*	-46%	5%	41*
COc1ccc(NC(=O)C2Cc3ccccc3C(=O)O2)cc1 (centres undefined)	26	-2%	-1%	12*
O=C(CSc1nnnn1C1CCCCC1)Nc1nc2c(s1)CCCC2	16	-49%	nt	12
CC(=O)Nc1cccc(NC(=O)Nc2cccc(F)c2)c1	17	1%	-1%	9
CSCCNC(=O)c1ccc(C(C)(C)C)cc1	92*	-5%	-5%	28*
Cn1cnnc1Sc1ccc(C(=O)NCCC23CC4CC(CC(C4)C2)C3)cc1[N+](=O)[O-]	4	15%	14%	2
Cc1ccc(OCC(=O)Nc2cccc(-c3nnc(-c4ccccc4)o3)c2)cc1	14	-73%	8%	12
C/C(=N\Nc1ccc(C(=O)O)cc1)c1ccc(Cl)s1	62*	-19%	2%	40*
O=C(Nc1nc2ccccc2s1)C1CCCO1 (centres undefined)	89*	-12%	-5%	47*

Screening results (PubChem)
